These results are taken from PubChem BioAssay (NCI).

Compounds without any hit were thinned out: in the full panel of roughly 79,000, 15% have a hit. Unmarked numbers belong to inactive results. Activity calls are given as the source filed them. No stated cut-off is given here; in the data, active means growth inhibition above about 70%; inactive means the rest.

This assay is described as follows: NCI Yeast Anticancer Drug Screen. Data for the CLN2oe strain (AID 163).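 Further: 0% = growth of vehicle-only control cultures.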 To be noted: S. cerevisiae CLN2oe strain, stronger effect = higher value. The procedure:
Growth inhibition of yeast strains with defined genetic alterations is measured as a screen for potential anti-cancer activity. Selected strains with alterations in DNA damage repair or cell cycle control were exposed to compounds and growth inhibition was measured relative to vehicle treated controls. The strain used in this assay is CLN2oe

`Cc1cccc(/C=N\NC(=S)N2CCCCC2)n1`: the growth inhibition reads like this: (at 1.2 µM) 8%; (at 3.7 µM) 85% (active); (at 11.0 µM) 98% (active); (at 33.0 µM) 98% (active); (at 100.0 µM) 91% (active).
`O=C(Nc1cccc(C(F)(F)F)c1)Oc1ccc(Cl)cc1C(=O)c1ccccc1`: the growth inhibition is, setting by setting: (at 1.2 µM) 24%; (at 3.7 µM) 15%; (at 11.0 µM) 74% (active); (at 33.0 µM) 85% (active); (at 100.0 µM) 97% (active).
With `O=C1c2c(O)cccc2-c2nn(CCNCCO)c3ccc(NCCNCCO)c1c23`, the growth inhibition (at 1.2 µM) is 26%; the growth inhibition (at 3.7 µM) was 22%; the growth inhibition (at 11.0 µM) is 21%; the growth inhibition (at 33.0 µM) is 5%; the growth inhibition (at 100.0 µM) was 18%.
Turning to `CC1=CCCC2C1(C)CCC(C)C2(C)Cc1cc(O)ccc1O` (stereo not given), the growth inhibition runs as follows: (at 1.2 µM) -73%; (at 3.7 µM) -57%; (at 11.0 µM) -91%; (at 33.0 µM) 97% (active); (at 100.0 µM) 87% (active).
For the compound `CCOC(=O)C1=C(C)NC(C)=C(C(=O)OCC)C1c1ccc(C)cc1`, the growth inhibition is 26% (at 1.2 µM); 13% (at 3.7 µM); 33% (at 11.0 µM); 96% (active) (at 33.0 µM); 95% (active) (at 100.0 µM).
As for `O=C(/C=C/c1cccc(Br)c1)c1ccc(Cl)cc1`, the growth inhibition is, setting by setting: (at 1.2 µM) -17%; (at 3.7 µM) -19%; (at 11.0 µM) -13%; (at 33.0 µM) -12%; (at 100.0 µM) 36%.
On to `Nc1ccc(CCl)cc1Cc1c(O)ccc2ccccc12`, for which the growth inhibition is, setting by setting: (at 1.2 µM) -3%; (at 3.7 µM) -7%; (at 11.0 µM) 3%; (at 33.0 µM) -1%; (at 100.0 µM) 34%.
Regarding `CC1C(C#N)(C#N)C(C#N)=C(N)C1(Cl)[N+](=O)[O-]` (stereo not given), the growth inhibition by setting is: (at 1.2 µM) 19%; (at 3.7 µM) 39%; (at 11.0 µM) 48%; (at 33.0 µM) 53%; (at 100.0 µM) 88% (active).
